Data as given in PubChem BioAssay AID1628 (Sanford-Burnham Center for Chemical Genomics, 2009).
In all, about 190,000 compounds went through this assay and about 930 (0.49%) were called active. The list shows a part of the results. Results with a measured potency or affinity are listed apart. A number with no mark means an inactive call.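 Rule for the calls: active = z-score of insulin promoter reporter brightness in nuclei below -3 at 5 µM, with at least 500 cells counted; inconclusive = wells with under 500 cells, flagged as toxic or sparse; inactive = the rest.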

Experiment: decrease of insulin promoter-GFP reporter – imaging, high-content screening, mouse beta cells (AID 1628)
Conditions: MIN6 insulin promoter GFP reporter, at 5 µM, active compounds read low
In the case of `CCOc1ccc(-n2c(O)c(/C=N/Nc3nnc(C)c(=O)[nH]3)c3ccccc3c2=O)cc1`, the z-score is reported as -5.62 (active). `Cc1cc(-c2nc3ncccc3o2)ccc1N` gave a z-score of 1.34. Work on `CC1(C)c2ccccc2N2CC(=O)NC21/C=C/c1ccco1` (stereo unspecified) yielded a z-score of 3.29. Molecule `Cc1cc(SCCOc2ccccc2)nc(N)n1` has a z-score of 3.13. For `Cc1c(N=C2N=C(NC(=O)c3cccs3)c3ccccc32)c(=O)n(-c2ccccc2)n1C`, the z-score was 6.23. Molecule `CCCOc1cc(N(CC)CC)ccc1/C=C(/C#N)c1nc2ccc(C)cc2[nH]1` has a z-score of 15.5. In the case of `N#CC(C#N)=C1C=C2C=C(N3CCOCC3)CCC2CC1` (stereo unspecified), the z-score is reported as 15.6. For `CC(C)c1ccc(/C=N/NC(=O)c2cccc(Cl)c2)cc1`, the z-score was -3.75 (active). For `COc1ccc(CN(CC2CCC(C(=O)O)CC2)C(=S)Nc2cccc(C)c2)cc1` (stereo unspecified), the z-score was 3.65. With `COCCN(CCOC)Cc1c(C)[nH]c2c(C)c(C)ccc2c1=O` the z-score was 0.72. In the case of `COc1cccc(-c2cc(C(=O)Nc3ccc4c(c3)OCCO4)c3ccccc3n2)c1`, the z-score is reported as -4.93 (active). In the case of `N#Cc1c2c(c(-n3cnc4ccccc43)n3c1nc1ccccc13)CCC2`, the z-score is reported as 4.79. `Cc1ccc(C)c(NC(=S)N2CCCCCC2)c1` gave a z-score of 0.89. For `CCOc1cc(/C=N/NC(N)=O)cc(Br)c1OCc1ccccc1F`, the z-score was -5.46 (active). For `CCN1CCN(C(=O)c2cn(CC)c3ccc(S(=O)(=O)N(C)C)cc3c2=O)CC1`, the z-score was 2.68. `CN(C)c1ccc(/C=C2\SC(=S)N(Nc3ncc(C(F)(F)F)cc3Cl)C2=O)cc1` gave a z-score of 4.86. For `Cc1cc(N2CCC(C(=O)N3CCN(c4cccc(C)c4C)CC3)CC2)n2ncnc2n1`, the z-score was -4.36 (active). `CCCOC(=O)CSc1nnc(-c2ccc(Cl)cc2Cl)o1` showed a z-score of -1.15. Molecule `O=[N+]([O-])c1ccc(N2N=C(c3ccco3)CC2c2ccccc2)cc1` (stereo unspecified) has a z-score of 3.05. Work on `CC1CCCC(C)N1C(=O)CSc1nnc(-c2cccs2)o1` (stereo unspecified) yielded a z-score of 3.46. `COc1ccc(Cl)cc1NC(=O)C1(c2cccs2)CCOCC1` showed a z-score of 3.78. For `CCC(c1nnnn1Cc1ccco1)N(Cc1ccccc1OC)Cc1cc2cc(C)ccc2[nH]c1=O` (stereo unspecified), the z-score was -4.61 (active). For `CC(C)NC(=O)N1CCN(c2ccncc2S(=O)(=O)N2CCOCC2)CC1`, the z-score was 5.83. With `CC(=O)NC(c1ccc(Cl)cc1)c1c(O)ccc2ccc(O)cc12` (stereo unspecified) the z-score was 10.6. With `Cc1cccc(N2CCCn3c2nc2c3c(=O)n(CCN3CCOCC3)c(=O)n2C)c1` the z-score was -3.6 (active). `CCn1c2ccccc2c2nnc(SCC(=O)Nc3cc(C)on3)nc21` showed a z-score of 3.98. For `CC(=O)c1c(N2CCOCC2)[nH]c(-c2ccccc2)nc1=S`, the z-score was 7.72. With `CS(=O)(=O)ON=C1CCN(S(=O)(=O)c2ccccc2)CC1` the z-score was 3.51. In the case of `COC(=O)c1cc(-c2c(C)oc3cc(O)ccc3c2=O)c(C)o1`, the z-score is reported as 0.55. For `COc1ccc(CCNc2ncnc3[nH]ncc23)cc1OC`, the z-score was -7.54 (active). For `CCC(C)NS(=O)(=O)c1ccc(NC(=O)Cc2ccc(OC)cc2)cc1` (stereo unspecified), the z-score was -3.19 (active). `Cc1n[nH]c(C)c1N1C(=O)c2cccc3c(N4CCCCCC4)ccc(c23)C1=O` gave a z-score of 8.27. `COc1ccc(C2C(C(=O)N3CCOCC3)CCC(=O)N2c2ccc(OC)cc2)cc1` (stereo unspecified) gave a z-score of 3.73. For `COc1cc(NC(=O)c2ccccc2)c(OC)cc1NC(=O)CN1CCOCC1`, the z-score was -3.01 (active). `O=C(NCCCn1ccnc1)/C(=C/c1ccco1)NC(=O)c1cccs1` showed a z-score of 3.41. For `COC(=O)c1ccc(N2C(=O)CC(Sc3n[nH]c(C)n3)C2=O)cc1` (stereo unspecified), the z-score was 1.02. `N=c1oc2c3c4c(cc2cc1C(=O)Nc1ccccc1)CCCN4CCC3` showed a z-score of 18. With `Cc1ccc(C(=O)COC(=O)CNC(=O)c2ccc(N3C(=O)c4ccccc4C3=O)cc2)cc1C` the z-score was -3.38 (active). In the case of `CCCCn1c(CN2CCN(c3cccc(Cl)c3)CC2)nc2c1c(=O)n(C)c(=O)n2C`, the z-score is reported as -5.64 (active). For `O=C1CC(=O)C(n2cncn2)C(c2ccc(Cl)cc2)C1` (stereo unspecified), the z-score was -5.08 (active). `CN(CCCNC(=O)CN1C(=O)CC(C)(C)S(=O)(=O)c2ccccc21)C1CCCCC1` showed a z-score of 3.03. For `CC(=O)n1c(C=Nc2ccccc2)c(O)c2ccccc21`, the z-score was 3.61. In the case of `COC(=O)[C@H]1[C@H](C(=O)OC)[C@@H](C(=O)OC)N(c2ccc(OC)cc2)[C@@H]1C(=O)OC`, the z-score is reported as -4.45 (active). Work on `CC1CCN(C(=O)CNS(=O)(=O)c2ccc(Br)s2)CC1` yielded a z-score of 3.37. `O=C(O)c1cc(-c2ccc(/C=C3/SC(=S)N(Cc4ccccc4)C3=O)o2)ccc1Cl` showed a z-score of 4.28. `COc1cc(C(c2sc3nc(C)nn3c2O)N2CC(C)CC(C)C2)cc(OC)c1OC` (stereo unspecified) showed a z-score of 0.98. For `COc1ccc(N(CC(=O)Nc2ccccc2C(=O)NCC(C)C)S(C)(=O)=O)cc1`, the z-score was -3.31 (active). In the case of `O=C(NN=C1CCN(Cc2ccccc2)CC1)c1cc(Br)ccc1O`, the z-score is reported as 1.47. For `CCC(=O)c1cc(F)c(N2CCN(S(=O)(=O)c3ccc(C)cc3)CC2)cc1C`, the z-score was -4.01 (active). For `CC(C)C(C)(C#N)NC(=O)CSc1nnc(C(F)(F)F)n1C` (stereo unspecified), the z-score was 3.02. In the case of `CN(C)c1ccc(C(=O)c2ccc(N(C)C)c3ccccc23)cc1`, the z-score is reported as -5.22 (active). Molecule `COc1cc(C)nc(N2CCCC(C(=O)Nc3cccc(Cl)c3C)C2)n1` (stereo unspecified) has a z-score of 3.87. `NC(=O)c1c[nH]c2ccccc12` gave a z-score of -0.45. For `CCCN1C(=O)/C(=C/c2c(NCCCOC(C)C)nc3c(C)cccn3c2=O)SC1=S`, the z-score was 11.2. With `Cc1cccc(NC(=O)CCNS(=O)(=O)c2cccc3nonc23)c1` the z-score was 0.73. In the case of `COc1ccccc1CC(=O)NC1CC(C)(C)NC(C)(C)C1`, the z-score is reported as 3.65. Work on `O=S(=O)(Cc1ccc(Cl)cc1)c1ccccc1-c1nnc(-c2ccccc2)o1` yielded a z-score of 13.8. With `COC(=O)N/N=C\c1cc2c(cc1Br)OCO2` the z-score was 0.97. In the case of `Cc1ccc(-n2nnnc2SC(C)C(=O)NCC(=O)Nc2ccc(F)c(F)c2F)c(C)c1` (stereo unspecified), the z-score is reported as -4.63 (active). For `Cc1cc(C)nc(NC2=NCC(=O)N2c2ccc(Cl)cc2)n1`, the z-score was -3.4 (active). In the case of `O=C(N/N=C/c1cn(-c2ccccc2)nc1-c1ccccc1)c1ccco1`, the z-score is reported as -4.01 (active). `CC(=O)c1c(COC(=O)c2ccncc2)nc2ccccc2[n+]1[O-]` gave a z-score of 4.18. `Cc1ccc(S(=O)(=O)N2CCCC2C(=O)N(C)Cc2cccs2)cc1` (stereo unspecified) gave a z-score of 4.2. `N#C/C(=C/c1ccc(N2CCCCC2)o1)c1cccc(F)c1` showed a z-score of 14.6. `CCn1c(SCC(=O)N2CCCC2)nnc1-c1ccc(N)cc1` gave a z-score of 1.98. For `CCN1CCN(C2=CC3=CC(=C(C#N)C#N)CCC3CC2)CC1` (stereo unspecified), the z-score was 16.6. In the case of `O=[N+]([O-])c1ccc(N/N=C/c2ccc[nH]2)cc1`, the z-score is reported as 12.9. In the case of `O=C(Nc1ccc(C2CCCCC2)cc1)C1CCCN(c2ncccn2)C1` (stereo unspecified), the z-score is reported as 3.77. Work on `COc1ccc2c(=O)c(-c3ccccc3)coc2c1` yielded a z-score of -0.45. With `COc1ccccc1C(=O)NC(=Nc1nc2ccccc2o1)NC(=O)c1ccccc1OC` the z-score was -6.44 (active). For `Cc1cccc(OCC2=N/C(=C\N(C)C)C(=O)O2)c1`, the z-score was 2.11. In the case of `CCOC(=O)CSc1nc2ccc(Nc3nc(N4CCOCC4)nc(N4CCOCC4)n3)cc2s1`, the z-score is reported as -0.17. `O=C(COc1ccccc1)NCCn1ccc2ccccc21` showed a z-score of 1.18. With `CC(=O)c1cc(NC(=O)c2ccc(Cl)cc2)c(=O)oc1/C=C/N(C)C` the z-score was 3.13. `CCOc1ccc(-c2c(C#N)c(N)nc3sc(C(=O)c4ccccc4)c(N)c23)cc1` showed a z-score of 9.11. For `Cc1ccc(-c2nc(C#N)c(NCCN3CCCCC3)o2)cc1`, the z-score was -3.25 (active). For `O=C(NC(Nc1nc2ccc([N+](=O)[O-])cc2s1)(C(F)(F)F)C(F)(F)F)c1cccnc1`, the z-score was -3.96 (active). Molecule `COc1ccccc1N1CCN(c2cc(C)nc3nc(C)nn23)CC1` has a z-score of 1.58. For `Nc1c(C(=O)NC2CCCC2)sc2nc(-c3cccs3)ccc12`, the z-score was 3.89. Work on `CCN(CC)c1ccc(/C=C(/C#N)c2nc3ccc(C)cc3[nH]2)c(OC(C)C)c1` yielded a z-score of 10.8. For `COc1ccc(C2=CC(c3ccc(OC)c(OC)c3)n3nnnc3N2)c(OC)c1` (stereo unspecified), the z-score was -3.02 (active). For `Cc1ccc(Nc2cc(C)nn2-c2nc(C)cc(=O)[nH]2)cc1`, the z-score was -3.51 (active). In the case of `O=C1C=C(c2ccccc2)C[C@H](c2cccs2)[C@H]1n1nnc([N+](=O)[O-])n1`, the z-score is reported as -3.36 (active). In the case of `COC(=O)c1cc(Nc2cc(C)c3ccc(O)cc3n2)cc(C(=O)OC)c1`, the z-score is reported as -3.19 (active). With `O=c1c(N2CCOCC2)c(N2CCOCC2)c1=O` the z-score was 3.02. With `CCN(CC)S(=O)(=O)c1cccc(-c2n[nH]c(=S)n2/N=C/c2ccc(C(=O)OC)cc2)c1` the z-score was -4.66 (active). For `CCc1cc2c(N3CCN(c4nnc(CC)s4)CC3)ncnc2s1`, the z-score was -5.09 (active). In the case of `Cc1ccc(Cn2c(=N)n(CC(O)c3ccco3)c3ccccc32)cc1` (stereo unspecified), the z-score is reported as -11.4 (active). With `COCCn1c(CN2CCN(c3ccc(OC)cc3)CC2)nc2c1c(=O)n(C)c(=O)n2C` the z-score was -7.6 (active). In the case of `COc1ccc2c(c1)C(=O)OC2CC(=O)O` (stereo unspecified), the z-score is reported as 0.37. With `CCCCCCc1cc2cc(-c3nnc(-c4ccccc4O)o3)c(=O)oc2cc1O` the z-score was 7.49. In the case of `c1ccc2c(c1)oc1c(N3CCN(Cc4ccc5c(c4)OCO5)CC3)ncnc12`, the z-score is reported as -6.44 (active). For `COc1ccc(CCNc2oc(COc3ccccc3Cl)nc2C#N)cc1OC`, the z-score was -3.1 (active). With `CCOC(=O)c1ccc(NC(=O)C2CC2)cc1` the z-score was -4.4 (active). `O=C(CC12CC3CC(CC(C3)C1)C2)NCC(=O)N1CCc2ccccc2C1` showed a z-score of 3.34. In the case of `CC1(C)CC(=O)c2sc(NS(=O)(=O)Cc3ccccc3)nc2C1`, the z-score is reported as 1.07.
